Assay outcomes from PubChem BioAssay.
Pol eta inh = qHTS for Inhibitors of Polymerase Eta; DNA polymerase eta (Homo sapiens), Q9Y253; recombinant Pol eta, fluorescent DNA replication assay; Potency, µM (series often up to 114 µM), inactives show at the top dose activity change, negative = inhibition, most hits filed as inhibitors; 390,000 compounds, 1.2% hits; AID 588591, 2011; also: potency is read from the fitted curve at half-maximal effect; % is scaled to controls: 0 for no effect and ±100 for the full control effect
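Fluorescent replication assay: 50 nM final substrate added after a 15 min room-temperature compound preincubation with 10 nM enzyme. Signal taken at 0 min and again at 10 min.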
Pol kappa inh = qHTS for Inhibitors of Polymerase Kappa; DNA polymerase kappa (Homo sapiens), Q9UBT6; Potency, µM (top dose mostly 107 µM), for inactives: at the highest dose activity, negative = inhibition, actives largely listed as inhibitors; 400,000 compounds, 0.53% hits; purified Pol kappa, fluorescent DNA synthesis assay, 10 min; also: potency is read from the fitted curve at half-maximal effect; % is scaled to controls: 0 for no effect and ±100 for the full control effect
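Enzyme at 10 nM met test compounds for 15 min at room temperature. Substrate addition (50 nM final) began the reaction, which was monitored by fluorescence at 0 and 10 min.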
PI5P4K alpha inh = qHTS for Inhibitors of phosphatidylinositol 5-phosphate 4-kinase (PI5P4K) | Phosphatidylinositol 5-phosphate 4-kinase type-2 alpha (Homo sapiens), P48426 | PI5P4Kalpha enzyme, ADP-Glo luminescence, 60 min; stronger effect = lower value | max response, % | 330,000 compounds, 1.2% hits | AID 652105, 2013; active = max response of -50% or lower; inconclusive = between -30% and -50%; inactive = -30% or higher; also: value at the top dose of about 77 µM; % is scaled to controls: 0 for no effect and ±100 for the full control effect
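Reactions run in 0.038 M HEPES pH 7.4, 0.28 mM EGTA, 0.1% CHAPS and 5% DMSO, with PI5P4Kalpha, substrate, compound and 5 microM ATP final, one hour at room temperature. Readout is ADP-Glo luminescence.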
POLI inh = qHTS for Inhibitors of Polymerase Iota; DNA polymerase iota (Homo sapiens), Q9UNA4; Pol iota fluorescent replication assay, 10 min; Potency, µM (titrated, usually from 115 µM), for inactives: at the top dose activity, negative = inhibition, actives largely listed as inhibitors; 390,000 compounds, 1% hits; AID 588590, 2011; also: potency is read from the fitted curve at half-maximal effect
Target sequence (Q9UNA4 whole entry, looked up): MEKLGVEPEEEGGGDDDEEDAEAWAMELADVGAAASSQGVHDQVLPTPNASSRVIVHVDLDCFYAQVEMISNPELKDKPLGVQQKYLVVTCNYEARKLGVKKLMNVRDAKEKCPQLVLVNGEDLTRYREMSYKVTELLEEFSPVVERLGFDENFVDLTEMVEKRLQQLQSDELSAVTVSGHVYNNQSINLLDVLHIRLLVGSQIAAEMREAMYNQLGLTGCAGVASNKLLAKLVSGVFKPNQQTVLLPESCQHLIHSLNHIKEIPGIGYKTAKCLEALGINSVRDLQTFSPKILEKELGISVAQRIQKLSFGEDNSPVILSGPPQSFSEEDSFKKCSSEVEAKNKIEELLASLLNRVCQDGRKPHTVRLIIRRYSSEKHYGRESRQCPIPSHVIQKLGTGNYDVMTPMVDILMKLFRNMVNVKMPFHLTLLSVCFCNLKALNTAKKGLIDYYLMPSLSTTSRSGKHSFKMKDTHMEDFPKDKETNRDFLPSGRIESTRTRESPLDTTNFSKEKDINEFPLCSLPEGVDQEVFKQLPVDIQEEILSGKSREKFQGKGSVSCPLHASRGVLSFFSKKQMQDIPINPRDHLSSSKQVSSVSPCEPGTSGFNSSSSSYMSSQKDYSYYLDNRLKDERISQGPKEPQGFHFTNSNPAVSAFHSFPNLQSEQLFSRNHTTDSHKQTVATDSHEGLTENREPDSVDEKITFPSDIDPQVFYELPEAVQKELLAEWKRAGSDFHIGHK
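Pol iota at 10 nM preincubated 15 min with compounds at room temperature; reaction started with fluorescent substrate, 50 nM final. Fluorescence read kinetically at 0 and 10 min; buffer-only wells as negative control.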
Pol beta inh = qHTS Assay for Inhibitors of DNA Polymerase Beta; P06746; Pol beta primer extension/strand displacement, fluorescence kinetic; Potency, µM (series often up to 114 µM), inactives show top-dose activity change, negative = inhibition, most hits filed as inhibitors; 340,000 compounds, 1.3% hits; also: potency is read from the fitted curve at half-maximal effect; % is scaled to controls: 0 for no effect and ±100 for the full control effect
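Pol beta (10 nM) and compounds were preincubated 15 min at room temperature, then 50 nM substrate (final) started primer extension/strand displacement. Reads were taken at 0 and 10 min; concentration-response data were fitted to a four-parameter Hill equation.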
WRN helicase inh = qHTS for Inhibitors of WRN Helicase. Bifunctional 3'-5' exonuclease/ATP-dependent helicase WRN (Homo sapiens), Q14191. WRN helicase unwinding, fluorescent forked duplex, kinetic. Potency, µM (highest dose often 114 µM), for the others: top-dose activity change, negative = inhibition, usual class: inhibitors. 360,000 compounds, 0.46% hits. AID 651768, 2012; also: potency is read from the fitted curve at half-maximal effect; % is scaled to controls: 0 for no effect and ±100 for the full control effect; nearly all actives have a fitted effect of over 55% in size
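Primary qHTS, 1536-well format. 20 nM WRN + compound, 15 min RT; start with 100 nM forked fluorophore/quencher duplex, 2 mM ATP (final); kinetic read ex 525/em 598 nm.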
Active calls of the source: *; ? = inconclusive; . = no result shown; [ ] = remark or other dose. This is a sample that favours compounds with a hit; in the whole collection about 2.8% have one here. Unless noted, calls follow the shape of the dose curve; as a rule, active = well fitted curve in the direction sought with a large enough effect; inconclusive = small, poorly fitted or top-dose-only effect, or another doubt; inactive = no such curve, though single readings can be large; an effect the other way counts as inactive or inconclusive.

SMILES	Pol eta inh	Pol kappa inh	PI5P4K alpha inh	POLI inh	Pol beta inh	WRN helicase inh
CCOC(=O)C[n+]1c(C)sc2ccc(OC)cc21	-13%	1%	-22	?	21%	50µM*
COc1ccc(C2C=C(c3ccccc3)Nc3nc(NS(=O)(=O)c4ccccc4)nn32)cc1 (stereo unspecified)	89µM*	-10%	.	18%	12%	.
O=c1[nH]nc(Cc2ccc(-c3cccc(Cl)c3)o2)c2ccccc12	2%	-6%	2	1%	3%	-4%
O=[N+]([O-])c1cc(Cl)ccc1N1CCCC1	-12%	1%	4	43%	8%	3%
Cc1c(Cl)sn(-c2ccc(Cl)cc2)c1=O	5%	-6%	-73*	64%	-1%	16µM*
CCN(c1ccccc1)S(=O)(=O)c1cc(C(=O)NCC(c2ccco2)N2CCCCC2)ccc1C (stereo unspecified)	?	-15%	-10	?	.	?
O=[N+]([O-])c1ccc2nc(-c3ccc(Cl)cc3)[nH]c2c1	?	-22%	?	-13%	-6%	-16%
O=C(Nc1ccc(F)c(Cl)c1)C1CCCN1S(=O)(=O)c1ccc(F)cc1 (stereo unspecified)	-21%	-16%	.	4%	3%	.
O=C(N/N=C/c1ccc(F)cc1)c1ccc(Br)cc1	-16%	-8%	.	-11%	32µM*	-12%
Cc1ccc2cc3c(N)c(C(=O)Nc4c(C)[nH]c(=O)[nH]c4=O)sc3nc2c1	?	-28%	0	?	?	-30%[57.1 µM]
Cc1ccc(NC(=O)CCNS(=O)(=O)c2ccc3[nH]c(=O)oc3c2)c(C)c1	-7%	-21%	1	-20%	?	-5%
CN(C)c1ccc(/C=C/c2cc3ccccc3c[n+]2C)cc1	.	-38%	.	?	.	.
O=S(=O)(c1ccc(C(F)(F)F)cc1)N1CCN(c2nc(-c3ccccc3)nc3ccccc23)CC1	.	10%	.	24%	.	.
O=C1NC(=S)S/C1=C1\Sc2ccccc2N1CCCS(=O)(=O)O	?	-3%	-20	?	-1%	-5%
Cc1cccc2sc(NNC(=O)c3cc(=O)c4ccccc4o3)nc12	-16%	-4%	-52*	2%	2%	0%
COc1ccc(/C=C/C(=O)c2c(O)cc(C)oc2=O)c(OC)c1	-7%	4%	-10	?	31%	-9%
O=C(COC(=O)c1ccc([N+](=O)[O-])s1)NCCc1ccccc1	?	?	-4	56µM*	.	28%
Cc1ccc(C)n1-c1ccc(C(=O)NN)cc1	-14%	?	?	16µM*	13%	-11%[57.1 µM]
Cc1ccc2nc(SCC(=O)Nc3ccc4c(c3)OCCO4)nc(=O)n2c1	-1%	-11%	1	63%	.	-25%
Cc1csc2nc(COC(=O)CNC(=O)c3ccccc3Cl)cc(=O)n12	-14%	-21%	.	8%	-9%	.
Cc1ccc(C2=NOC(=O)/C2=C\C=C\c2ccccc2)cc1	89µM*	-21%	?	?	?	35µM*
CCCCCC/C(C)=C1/SC(=S)NC1=O	-18%	-7%	-71*	?	6%	-16%
COc1ccc(CCNC(=O)CCc2nc3sc4c(c3c(=O)[nH]2)CCCC4)cc1	?	-27%	?	?	35µM*	-28%
CCOC(=O)CCS(=O)(=O)c1nc(-c2ccccc2)cc(C(F)(F)F)n1	-24%	-7%	9	6%	-16%	?
CSc1ccc(/C=C/C(=O)c2c(O)cc(C)oc2=O)cc1	-4%	-15%	-54*	?	-7%	-24%
SMILES	Pol eta inh	Pol kappa inh	PI5P4K alpha inh	POLI inh	Pol beta inh	WRN helicase inh
CCN(CC)S(=O)(=O)c1cc(NC(=O)Cn2ncc(Cl)c(Cl)c2=O)ccc1C	35µM*	71µM*	-83*	25µM*	28µM*	-35%
CN=c1scc(-c2ccccc2F)n1/N=C/c1ccc(O)c(O)c1O	?	?	-54*	?	1.4µM*	56µM*
O=c1cc(-c2ccc(F)cc2)[nH][nH]1	-19%	-1%	-1	1.8µM*	2%	4%[11.6 µM]
Cc1sc2nc(SCc3ccc(C(=O)O)cc3)n(Cc3ccco3)c(=O)c2c1C	79µM*	-5%	0	?	?	-19%
Brc1ccc(C2C=Cc3ccccc32)cc1 (stereo unspecified)	.	-2%	.	25%	.	.
CSc1nc(NCCOCCO)c2sc3nc(-c4ccco4)c4c(c3c2n1)CCC4	-13%	-1%	-10	12%	3.5µM*	-13%
O=C(CSCc1ccc(Cl)cc1)N/N=C/c1ccc(OCC(=O)Nc2ccccc2)cc1	-16%	0%	14	?	79µM*	-12%
CC(C(=O)Nc1ccc(F)c(Cl)c1)N1Cc2ccccc2C1=O (stereo unspecified)	-21%	1%	.	-8%	-1%	.
Cc1cc(C)c2oc(-c3cccc(NC(=O)COc4ccc(Cl)cc4C)c3C)nc2c1	.	-8%	.	-20%	.	.
O=c1c2c3nc4ccccc4nc3n(/N=C/c3ccco3)c2ncn1CCC1=CCCCC1	?	?	.	22µM*	28µM*	?
Cc1ccc(-n2c(=O)c3oc4ccccc4c3n(Cc3cccc(F)c3)c2=O)cc1C	-22%	-21%	.	0%	3%	.
CC(=O)COC(=O)c1ccc2noc(-c3ccccc3)c2c1	?	-22%	?	-21%	45µM*	-19%
COc1ccc(Cn2c(C3CCCCC3)nc3c(c(=O)c4ccccc4n3C)c2=O)cc1	?	-3%	1	18%	4.5µM*	-12%
CN(C)S(=O)(=O)N(CC(=O)N(Cc1ccccc1)Cc1ccccc1)c1ccccc1	?	?	.	?	22µM*	-27%[57.1 µM]
COc1ccccc1N1CCN(C(CNC(=O)C(=O)NCc2ccc(F)cc2)c2cccnc2)CC1 (stereo unspecified)	-9%	-15%	.	13%	7%	.
Cc1[nH]nc2c1C(c1ccsc1)C(C#N)=C(N)O2 (stereo unspecified)	-1%	-7%	-60*	3%	7%	-9%
